# Screening results from PubChem BioAssay.
# Tat transport – E. coli Tat transport inhibition | AID 488895 | E. coli MC4100 TorA-mCherry Tat export, fluorescence | inhibition, % at 10 µM | actives 0.036% (n = 340,000);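 active means mean replicate inhibition at least 50% and at least half of replicates individually reaching 50%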;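 further: exported cargo escapes ClpAP degradation while cytoplasmic cargo is degraded and loses fluorescence; 0% = median of neutral control wells and 100% = median of NaSCN control wells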
# E coli growth-1 – counter-screen for AddAB inhibitors: E. coli growth inhibition. E. coli V3065 growth, OD600 absorbance, 18 h. actives 0.27% (n = 330,000). inhibition, % at 11.9 µM;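 active means inhibition above the campaign's mean inhibition across all tested compounds plus 3 SD, cut at about 9.9% in these data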;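 further: uninfected addAB+ strain grown without phage in ampicillin broth; 0% = DMSO wells and 100% = ciprofloxacin 0.95 µg/ml wells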
# E coli growth-2 – E. coli growth inhibition. Escherichia coli growth, OD600, 23 h; stronger effect = lower value. OD600 absorbance (concentration not given with the values). actives 0.21% (n = 330,000);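 active means OD600 absorbance below the run mean of sample wells minus 3.6 SD, in any replicate, cut at about 0.56 in these data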
# AddAB inh – less growth of phage-infected E. coli with AddAB | E. coli expressing H. pylori AddAB, absorbance growth | inhibition, % at 11.9 µM | actives 0.29% (n = 330,000) | AID 435030; in the data active means inhibition above about 12%;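 further: 0% = vehicle wells of infected cells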
# phage Ecoli inh – E. coli growth loss with phage present; growth absorbance; inhibition, % at 11.9 µM; actives 0.26% (n = 360,000); in the data active means inhibition above about 11%
# AddAB conf – confirmation screen: growth loss of phage-infected E. coli expressing H. pylori AddAB; E. coli V3065 expressing H. pylori AddAB, T4 phage, OD; T4 phage with gene 2 nonsense mutations; actives 64% (n = 880); inhibition, % at 11.9 µM; shares compounds with AddAB inh;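 active means mean inhibition above a set limit taken from the earlier primary screen, cut at about 13% in these data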;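 further: higher means less bacterial growth since AddAB block lets phage replicate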
# RecBCD counter – counter-screen: growth loss of RecBCD+ E. coli with mutant T4 phage | actives 73% (n = 880) | AID 488955 | shares compounds with AddAB inh | E. coli V66 + mutant T4 phage, OD growth | inhibition, % at 11.9 µM;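 active means mean inhibition above the mean of solvent-only control wells plus 3 SD, cut at about 4% in these data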;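 further: optical density read after an 18 h incubation at 37 °C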
# bact viab count – reduces bacterial viability, AddAB inhibitor counter-screen; shares compounds with AddAB inh; absorbance (AddAB counterscreen); inhibition, % at 11.9 µM; actives 35% (n = 880); in the data active means inhibition above about 25%
# Active calls of the source: *; ? = inconclusive; . = no result shown. A selection: hits, their analogues and other compounds. The true share with any hit is near 0.5%.
SMILES,Tat transport,E coli growth-1,E coli growth-2,AddAB inh,phage Ecoli inh,AddAB conf,RecBCD counter,bact viab count
CCn1cc(C(=O)N[C@H](C(=O)NCCCOC)C(C)C)c(=O)c2cc3c(cc21)OCO3,-4,-3,0.66,2,0,.,.,.
O=C1c2c(O)ccc(O)c2C(=O)c2c(NCCNCCO)ccc(NCCNCCO)c21,11,32*,0.76,31*,-1,52*,-3,51*
COC(=O)/C(=C\c1ccc([N+](=O)[O-])o1)NC(=O)c1ccccc1,2,1,0.71,1,2,.,.,.
NC(=S)NN=Cc1ccc2cccc(OCc3ccccc3)c2n1,.,.,0.65,.,.,.,.,.
C[C@H]1c2cccc(O)c2C(O)=C2C(=O)[C@]3(O)C(O)=C(C(N)=O)C(=O)[C@@H](N(C)C)[C@@H]3[C@@H](O)[C@@H]21,147*,100*,.,98*,.,101*,100*,101*
OCC1(CO)COC(c2ccccc2)=N1,16,-1,0.63,1,0,.,.,.
CCCC(=O)NCCCCNC(=O)CCC,-4,-3,0.7,-2,2,.,.,.
COc1cccc(-c2cnc(C(O)c3ccc(F)cc3)[nH]2)c1 (stereo unspecified),.,.,.,.,2,.,.,.
Cc1ccc(S(=O)(=O)N2CCC(C(=O)NNC(=O)c3ccccc3O)CC2)cc1C,-8,9,0.7,14*,7,12,9.4*,13
Cc1ccc(NC(=O)Cn2cnc3ccccc32)cc1C,-14,14*,0.68,14*,7,20*,14*,11
CCOC(=O)N/N=C(/C)c1ccc([N+](=O)[O-])o1,-14,30*,.,32*,8,101*,13*,39*
CCN1CCN(c2ccc(S(=O)(=O)N3CCCCC3)cc2NC(=O)c2ccc([N+](=O)[O-])o2)CC1,15,-1,0.63,4,3,.,.,.
COc1cc(/C=N\NC(=O)c2ccc(Cn3cc(Br)c([N+](=O)[O-])n3)o2)cc(OC)c1O,7,23*,.,44*,9,52*,5.6*,39*
c1ccc2nc(-c3ccc(N4CCOCC4)cc3)ccc2c1,-1,43*,0.68,40*,4,-4,-1,-4
Cc1ccc(OCC(=O)c2c[nH]c3ccccc23)c([N+](=O)[O-])n1,7,20*,0.64,23*,7,46*,6.8*,42*
O=Nc1c2nc3ccccc3n(O)c-2c2ccccc12,4,20*,0.56,14*,6,32*,8.1*,17
CCOc1ccc(CN(C)Cc2cc(=O)oc3cc(C)c(Cl)cc23)cc1,3,15*,0.69,20*,2,-1,-1,-3
NC(=O)C1=CC(C2CCCCC2)CC(OCc2ccc(CO)cc2)O1 (stereo unspecified),.,.,0.71,.,.,.,.,.
O=C(COC(=O)c1ccc([N+](=O)[O-])s1)c1ccc[nH]1,-9,9,.,12*,3,68*,3,10
[O-][n+]1cccc2c(Br)cc(Br)c(O)c21,-7,40*,0.24*,40*,43*,38*,47*,41*
COc1ccc([N+](=O)[O-])cc1NC(=O)C(C)OC(=O)C1CCCC1 (stereo unspecified),-2,1,0.66,0,0,.,.,.
NC(=O)NN=Cc1ccc(-c2ccc([N+](=O)[O-])cc2)o1,.,.,0.67,.,.,.,.,.
CCCCCNC(=O)c1cn(CC)c2cc(N3CCN(C)CC3)c(F)cc2c1=O,4,90*,0.047*,92*,7,100*,12*,96*
Cn1c(=O)c2c(ncn2CC(=O)NN=Cc2ccc(Br)s2)n(C)c1=O,.,.,0.68,.,.,.,.,.
CCCCOc1ccc(Cc2cnc(N)nc2N)cc1,-16,12*,0.34*,14*,10,13*,9.2*,7
SMILES,Tat transport,E coli growth-1,E coli growth-2,AddAB inh,phage Ecoli inh,AddAB conf,RecBCD counter,bact viab count
Cc1ccc(C)n1-c1nnc(N2CCC(C(=O)N3CCN(C)CC3)CC2)s1,-5,-3,0.75,4,3,.,.,.
CCOc1ccc(NC(=O)NNC(=O)c2ccc3ccccc3c2O)cc1,-8,12*,0.68,13*,11,9,12*,11
CC(=O)N1CCN(c2ccc(NC(=O)c3ccc([N+](=O)[O-])o3)cc2Cl)CC1,-4,5,0.62,14*,6,56*,4.9*,15
O=C1C2CCCN2C(c2ccccc2)N1c1cccc(Cl)c1 (stereo unspecified),2,1,0.65,119*,2,-3,0,-3
CC(NC(=O)CN1CCOCC1)c1ccc(F)cc1 (stereo unspecified),-5,16*,0.65,15*,1,2,0,-2
COc1ccc(C(NC(C)=O)c2ccc3cccnc3c2O)c(OC)c1 (stereo unspecified),16,3,0.74,12*,.,7,6.8*,2
Cc1ccc(CN2CCN(N=Cc3ccccc3)CC2)cc1,.,.,0.67,.,.,.,.,.
Cc1cc2ccccn2c1C(=O)c1ccc([N+](=O)[O-])o1,12,20*,0.69,40*,12*,95*,8.4*,40*
Cc1ccn2c(C(=O)NN=Cc3ccc(Cl)cc3)c(C)nc2c1,.,.,0.7,.,.,.,.,.
O=C1CCCC=CCC(CC(=O)N(CCO)Cc2ccccc2)C(=O)NCC(c2ccccc2)O1 (stereo unspecified),.,.,0.71,.,.,.,.,.
Cc1ccc(S(=O)(=O)Oc2cccc(C=NNc3ccc(C(=O)O)cc3)c2)cc1,.,.,0.68,.,.,.,.,.
O=C(COc1ccccc1)NCC(c1ccco1)N1CCCCC1 (stereo unspecified),1,98*,0.6,98*,2,3,3,0
COc1cccc(OC)c1C(O)=C(C#N)c1nc2ccccc2[nH]1,.,.,0.7,.,.,.,.,.
O=C(N/N=C\c1cccc(Cl)c1)c1ccc(Cn2cc(Br)c([N+](=O)[O-])n2)o1,2,26*,.,29*,8,29*,4.2*,22
COc1ccc(C=NNC(=O)c2ccncc2)cc1OC,.,.,0.67,.,.,.,.,.
Cc1nc2ccccc2c(=O)n1N=Cc1ccccc1Cl,.,.,0.67,.,.,.,.,.
CCCNC(=O)c1cn(CC)c2cc(N3CCN(C(=O)c4ccco4)CC3)c(F)cc2c1=O,15,58*,0.089*,94*,8,99*,2,58*
Cc1ccc(C(=O)NN=Cc2ccccn2)cn1,.,.,0.67,.,.,.,.,.
COc1cc(CN2CCCCCC2)cc(OC)c1OC,2,0,0.67,3,2,.,.,.
CCOc1ccc(CNc2ccc3c(c2)nc(C)n3C)cc1,7,-1,0.69,2,2,.,.,.
O=C(Nc1ccccc1F)c1ccc([N+](=O)[O-])s1,?,4,0.57,3,2,.,.,.
O=C1NCCO1,0,101*,.,100*,4,0,-1,-3
